Results taken from the supplement of paper PMC9262897, “Low-cost anti-mycobacterial drug discovery using engineered E. coli” (Nature Communications, 2022).
Structures can show the parent of a compound that is named as a salt. ± gives the standard deviation of the averaged measurements.

How the values were obtained:
Experiment in all cases: growth (OD600 after 10 h); higher = more growth (less inhibition)
[1] = tested on: E. coli TESEC Alr+ wild-type control; conditions: compound 0.1 mM; raw OD600 reference: median of DMSO wells 0.241, cell-free background 0.041
Method: (§1)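 TESEC Mtb Alr E. coli, or the Alr+ wild-type control, in 384-well plates with Prestwick library compounds at 0.1 mM and 1% DMSO, across arabinose induction levels of 1E3 to 1E7 nM. Growth is read as OD600 after 10 h at 37 °C in triplicate biological replicates.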

E. coli TESEC Mtb Alr [2] = conditions: compound 0.1 mM
Method: as §1

E. coli TESEC Mtb Asd = conditions: compound 0.1 mM
Method: (§2)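 TESEC E. coli strains in which the native enzyme is deleted and replaced by arabinose-inducible Mtb Asd, DapB, CysH or TrpD, each grown in its selective medium. Strains were screened against the Prestwick library at 0.1 mM and 1% DMSO in 384-well format at low and high arabinose induction. Growth is read as OD600 after 10 h in triplicate.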

E. coli TESEC Mtb DapB = conditions: compound 0.1 mM
Method: as §2

E. coli TESEC Mtb Alr [3] = conditions: compound 0.1 mM; remark: listed apart in the source
Method: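 TESEC Mtb Alr E. coli (ΔaraC ΔtolC ΔentC Δalr ΔdadX, arabinose-inducible Mtb Alr) or the Alr+ wild-type control strain, grown in defined M9-fructose medium without D-alanine in 96-well plates with Prestwick library compounds at 0.1 mM and 1% DMSO. Low Alr induction is 0.1 µM arabinose and high induction is 10 mM arabinose.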

[4] = arabinose 1000 nM, raw OD600 reference: median of DMSO wells 0.294, cell-free background 0.041
[5] = arabinose 10000 nM, raw OD600 reference: median of DMSO wells 0.264, cell-free background 0.041
[6] = arabinose 100000 nM, raw OD600 reference: median of DMSO wells 0.201, cell-free background 0.041
[7] = arabinose 1000000 nM, raw OD600 reference: median of DMSO wells 0.193, cell-free background 0.041
[8] = arabinose 10000000 nM, raw OD600 reference: median of DMSO wells 0.146, cell-free background 0.041
[9] = arabinose induction (level): High, raw OD600 reference: median of DMSO wells 0.331, cell-free background 0.041
[10] = arabinose induction (level): Low, raw OD600 reference: median of DMSO wells 0.417, cell-free background 0.041
[11] = arabinose induction (level): High, raw OD600 reference: median of DMSO wells […], cell-free background 0.041
[12] = arabinose induction (level): Low, raw OD600 reference: median of DMSO wells 0.227, cell-free background 0.041
[13] = arabinose 100 nM, raw OD600 reference: median of DMSO wells 0.413, cell-free background 0.052
[14] = arabinose 10000000 nM, raw OD600 reference: median of DMSO wells […], cell-free background 0.052

SMILES	growth [1]	growth (E. coli TESEC Mtb Alr [2]; [4])	growth (E. coli TESEC Mtb Alr [2]; [5])	growth (E. coli TESEC Mtb Alr [2]; [6])	growth (E. coli TESEC Mtb Alr [2]; [7])	growth (E. coli TESEC Mtb Alr [2]; [8])	growth (E. coli TESEC Mtb Asd; [9])	growth (E. coli TESEC Mtb Asd; [10])	growth (E. coli TESEC Mtb DapB; [11])	growth (E. coli TESEC Mtb DapB; [12])	growth (E. coli TESEC Mtb Alr [3]; [13])	growth (E. coli TESEC Mtb Alr [3]; [14])
Nc1c2ccccc2nc2ccccc12 [Aminacrine]	0.0412 ± 0.0015	0.0397 ± 0.00091	0.0408 ± 0.0025	0.043 ± 0.0015	0.0398 ± 0.0011	0.0406 ± 0.00096	0.0581 ± 0.016	0.0513 ± 0.004	0.0484 ± 0.00044	0.0506 ± 0.005	0.15 ± 0.062	0.0885 ± 0.027
C#CCN(C)CCCOc1ccc(Cl)cc1Cl [Clorgyline hydrochloride]	0.14 ± 0.0066	0.168 ± 0.0046	0.175 ± 0.0062	0.174 ± 0.0076	0.0744 ± 0.0031	0.133 ± 0.011	0.25 ± 0.093	0.21 ± 0.04	0.158 ± 0.013	0.208 ± 0.016	0.392 ± 0.0072	0.222 ± 0.016
C/C=C(/C(=C/C)c1ccc(O)cc1)c1ccc(O)cc1 [Dienestrol]	0.0526 ± 0.0075	0.0496 ± 0.0047	0.0394 ± 0.0002	0.0419 ± 0.0015	0.0393 ± 0.0001	0.0759 ± 0.031	0.0492 ± 0.0033	0.0498 ± 0.0031	0.122 ± 0.035	0.0554 ± 0.0074	0.0576 ± 0.014	0.05137 ± 0.00032
CSc1ccc2c(c1)C(N1CCN(C)CC1)Cc1ccccc1S2 (stereo not drawn) [Methiothepin maleate]	0.0405 ± 0.00044	0.0412 ± 0.0021	0.0394 ± 0.00042	0.04073 ± 0.00025	0.03917 ± 5.8e-05	0.0411 ± 0.0013	0.0562 ± 0.0036	0.0503 ± 0.0057	0.0514 ± 0.00083	0.0485 ± 0.00094	0.293 ± 0.21	0.0516 ± 0.00053
C[C@]12CC[C@H]3C(=CCc4cc(O)ccc43)[C@@H]1CCC2=O [Equilin]	0.126 ± 0.0019	0.17 ± 0.0095	0.226 ± 0.0079	0.154 ± 0.0054	0.0878 ± 0.0015	0.125 ± 0.0018	0.159 ± 0.0023	0.258 ± 0.044	0.174 ± 0.0089	0.183 ± 0.017	0.388 ± 0.0096	0.163 ± 0.0075
Cc1c(N)c(=O)n(-c2ccccc2)n1C [Ampyrone]	0.25 ± 0.0062	0.289 ± 0.008	0.267 ± 0.019	0.217 ± 0.02	0.187 ± 0.0029	0.146 ± 0.007	0.368 ± 0.033	0.446 ± 0.01	0.175 ± 0.0078	0.209 ± 0.011	0.414 ± 0.0049	0.3598 ± 0.0033
CC[C@H]1OC(=O)[C@H](C)[C@@H](O[C@H]2C[C@@](C)(OC)[C@@H](O)[C@H](C)O2)[C@H](C)[C@@H](O[C@@H]2O[C@H](C)C[C@H](N(C)C)[C@H]2O)[C@](C)(O)C[C@@H](C)[C@@H]2N[C@@H](COCCOC)O[C@H]([C@H]2C)[C@]1(C)O [Dirithromycin]	0.0424 ± 0.0002	0.04193 ± 0.00015	0.03907 ± 0.00012	0.044 ± 0.00057	0.0396 ± 0.0001	0.0428 ± 0.0002	0.057 ± 0.0029	0.054 ± 0.0053	0.0519 ± 0.0012	0.052 ± 0.00061	0.0635 ± 0.0042	0.0507 ± 0.00036
CC(C)NCC(O)c1ccc(NS(C)(=O)=O)cc1 (stereo not drawn) [Sotalol hydrochloride]	0.163 ± 0.0095	0.206 ± 0.0064	0.254 ± 0.0096	0.173 ± 0.025	0.138 ± 0.0027	0.142 ± 0.0089	0.242 ± 0.084	0.377 ± 0.056	0.181 ± 0.016	0.221 ± 0.016	0.402 ± 0.012	0.359 ± 0.025
CCCOc1ccc(C(=O)OCCN(CC)CC)cc1N [Proparacaine hydrochloride]	0.228 ± 0.0033	0.308 ± 0.017	0.268 ± 0.013	0.196 ± 0.0096	0.17 ± 0.0027	0.153 ± 0.0029	0.46 ± 0.0053	0.426 ± 0.025	0.187 ± 0.0041	0.231 ± 0.021	0.408 ± 0.017	0.354 ± 0.024
